Reference: PMC5540273 (PLoS ONE, 2017)

system: MAP3K3; conditions: concentration: 1 μM, replicates: in singlicate; n = 1
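Also: KINOMEscan kinase panel screen.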

Structure (SMILES) | %Inh [%]
Cn1cncc1C(=O)NC1CCN(c2ccnc(Nc3ccc(F)cc3)n2)C1 (centres unmarked) [GSK1379717] | 0
CC(C)c1cc(-c2ccc3c(N)n[nH]c3c2)nc(N)n1 [GSK2250882] | 2
COc1cccc(CNC(=O)NC2CCN(c3ccnc(Nc4ccc(F)cc4)n3)C2)c1 (centres unmarked) [GSK1379723] | 0
Cc1ccc(-c2nc(Nc3ccncc3)c3ccccc3n2)s1 [GSK189015] | 0
Nc1nccc(-c2c(-c3ccc(F)cc3)ncn2C2CCN(Cc3ccccc3)CC2)n1 [SB-219980] | 0
COc1cccc(C2=C(Nc3cc(Cl)c(O)c(Cl)c3)C(=O)NC2=O)c1 [SB-390767] | 0
Cc1ccc(NC(=O)Nc2ccc(Cl)c(C(F)(F)F)c2)cc1-c1ccc(C(=O)Nc2ccncc2)cc1 [GSK1398470] | 0
COc1ccc(Nc2nccc(N3CCC(NC(=O)c4cc5ccccc5s4)C3)n2)cc1 (centres unmarked) [GSK1379738] | 0
Cc1ccc(NC(=O)c2ccc(Cl)cc2)cc1-c1ccc(C(=O)Nc2ccncc2)cc1 [GSK1398467] | 0
FC(F)(F)c1ccccc1-c1cc(-c2c[nH]nc2-c2ccccn2)ccn1 [GW679396] | 0
CNc1cc(-c2ccc3c(N)n[nH]c3c2)nc(N)n1 [GSK2224810] | 0
Cc1nccc(-c2c(-c3ccc(F)cc3)ncn2CCCN2CCOCC2)n1.Cl [SB-282975] | 19
CS(=O)(=O)CCNCc1nc(-c2ccc3ncnc(Nc4ccc(OCc5ccccc5)c(Cl)c4)c3c2)cs1.Cl [GW582764] | 0
CS(=O)(=O)CCNCc1nc(-c2ccc3ncnc(Nc4ccc5c(cnn5Cc5ccccc5)c4)c3c2)cs1.Cl.Cl [GW569716] | 0
Cc1ccccc1Cn1ccn2c(=O)cc(N3CCOCC3)nc12 [GSK2269905] | 0
CNc1nc(-c2ccc3c(N)n[nH]c3c2)cc(N2C[C@@H](C(=O)Nc3ccccc3)CC[C@H]2C)n1 [GSK2298859] | 0
Cc1ccc(NC(=O)Nc2ccccc2)cc1-c1ccc(C(=O)Nc2ccncc2)cc1 [GSK1398471] | 0
COc1ccc(Nc2nccc(N3CCC(NC(=O)C(C)c4ccc(Cl)cc4)CC3)n2)cc1 (centres unmarked) [GSK1379812] | 0
O=C(Nc1n[nH]c2nc(-c3ccco3)c(Br)cc12)C1CCN(Cc2ccccc2)C1.O=C(O)[C@H](O)[C@@H](O)C(=O)O (centres unmarked) [SB-742034] | 24

Structure (SMILES) | %Inh [%]
COc1ccc(CSc2nnc(-c3ccc4ncsc4c3)o2)cc1C(F)(F)F | 0
COc1nccc(-c2c(-c3ccc(F)cc3)ncn2CCCN2CCOCC2)n1 [SB-282852] | 13
CSc1ccc(-c2nc3n(c2-c2ccncc2)CCC3)cc1 [SKF-105561] | 0
CC(C)c1ccc(O)cc1Nc1ccnc2ccc(C(F)(F)F)cc12 [GW482059] | 1
c1ccc(-c2ccnc3[nH]ccc23)cc1 [SB-693578] | 5
O=C(Nc1n[nH]c2cc(-c3ccsc3)ccc12)C1CC1 [SB-732932] | 5
Fc1ccc(-c2nn3cccc(F)c3c2-c2ccncc2)cc1 [GW475620] | 0
CNC(=O)c1ccc(C)c(-n2c(C)cc(OCc3ccc(F)cc3F)c(Br)c2=O)c1 | 0
CCCCc1nn2ncccc2c1-c1ccnc(NC2CC2)n1 [GW684374] | 0
CC(=O)c1c(C)c2cnc(Nc3ccc(N4CCNCC4)cn3)nc2n(C2CCCC2)c1=O | 0
COC(=O)C(NC(=O)NC1CCN(c2ccnc(Nc3ccc(F)cc3)n2)C1)c1ccccc1 (centres unmarked) [GSK1379712] | 0
O=c1cc(N2CCOCC2)nc2n(Cc3ccccc3F)ccn12 [GSK2297428] | 0
COc1ccc(CSc2nnc(-c3ccc4nccn4c3)o2)cc1C(F)(F)F | 9
COc1cccc(NC(=O)Nc2ccc(C)c(-c3ccc(C(=O)Nc4ccncc4)cc3)c2)c1 [GSK1398474] | 0
O=C1NC(=O)C(c2ccc(Cl)cc2)=C1Nc1ccc(O)cc1 [SB-340867] | 11
COC(=O)c1cccc(NC(=O)NC2CCN(c3ccnc(Nc4ccc(OC)cc4)n3)C2)c1 (centres unmarked) [GSK1379746] | 0
Cc1c(Cn2c3ccccc3n3c(=O)cc(N4CCOCC4)nc23)cccc1C(F)(F)F [GSK2306394] | 0
Nc1cccc(-c2ccc3c(N)n[nH]c3c2)n1 [GSK2192730] | 0

system: MAP3K4; conditions: concentration: 1 μM, replicates: in singlicate; n = 1

Structure (SMILES) | %Inh [%]
Cn1cncc1C(=O)NC1CCN(c2ccnc(Nc3ccc(F)cc3)n2)C1 (centres unmarked) [GSK1379717] | 13
CC(C)c1cc(-c2ccc3c(N)n[nH]c3c2)nc(N)n1 [GSK2250882] | 1
COc1cccc(CNC(=O)NC2CCN(c3ccnc(Nc4ccc(F)cc4)n3)C2)c1 (centres unmarked) [GSK1379723] | 13
Cc1ccc(-c2nc(Nc3ccncc3)c3ccccc3n2)s1 [GSK189015] | 26
Nc1nccc(-c2c(-c3ccc(F)cc3)ncn2C2CCN(Cc3ccccc3)CC2)n1 [SB-219980] | 0
COc1cccc(C2=C(Nc3cc(Cl)c(O)c(Cl)c3)C(=O)NC2=O)c1 [SB-390767] | 7
Cc1ccc(NC(=O)Nc2ccc(Cl)c(C(F)(F)F)c2)cc1-c1ccc(C(=O)Nc2ccncc2)cc1 [GSK1398470] | 14
COc1ccc(Nc2nccc(N3CCC(NC(=O)c4cc5ccccc5s4)C3)n2)cc1 (centres unmarked) [GSK1379738] | 29
Cc1ccc(NC(=O)c2ccc(Cl)cc2)cc1-c1ccc(C(=O)Nc2ccncc2)cc1 [GSK1398467] | 0
FC(F)(F)c1ccccc1-c1cc(-c2c[nH]nc2-c2ccccn2)ccn1 [GW679396] | 24
CNc1cc(-c2ccc3c(N)n[nH]c3c2)nc(N)n1 [GSK2224810] | 0
Cc1nccc(-c2c(-c3ccc(F)cc3)ncn2CCCN2CCOCC2)n1.Cl [SB-282975] | 22
CS(=O)(=O)CCNCc1nc(-c2ccc3ncnc(Nc4ccc(OCc5ccccc5)c(Cl)c4)c3c2)cs1.Cl [GW582764] | 20
CS(=O)(=O)CCNCc1nc(-c2ccc3ncnc(Nc4ccc5c(cnn5Cc5ccccc5)c4)c3c2)cs1.Cl.Cl [GW569716] | 5
Cc1ccccc1Cn1ccn2c(=O)cc(N3CCOCC3)nc12 [GSK2269905] | 30
CNc1nc(-c2ccc3c(N)n[nH]c3c2)cc(N2C[C@@H](C(=O)Nc3ccccc3)CC[C@H]2C)n1 [GSK2298859] | 0
Cc1ccc(NC(=O)Nc2ccccc2)cc1-c1ccc(C(=O)Nc2ccncc2)cc1 [GSK1398471] | 0
COc1ccc(Nc2nccc(N3CCC(NC(=O)C(C)c4ccc(Cl)cc4)CC3)n2)cc1 (centres unmarked) [GSK1379812] | 15
O=C(Nc1n[nH]c2nc(-c3ccco3)c(Br)cc12)C1CCN(Cc2ccccc2)C1.O=C(O)[C@H](O)[C@@H](O)C(=O)O (centres unmarked) [SB-742034] | 0

Structure (SMILES) | %Inh [%]
COc1ccc(CSc2nnc(-c3ccc4ncsc4c3)o2)cc1C(F)(F)F | 7
COc1nccc(-c2c(-c3ccc(F)cc3)ncn2CCCN2CCOCC2)n1 [SB-282852] | 7
CSc1ccc(-c2nc3n(c2-c2ccncc2)CCC3)cc1 [SKF-105561] | 9
CC(C)c1ccc(O)cc1Nc1ccnc2ccc(C(F)(F)F)cc12 [GW482059] | 13
c1ccc(-c2ccnc3[nH]ccc23)cc1 [SB-693578] | 12
O=C(Nc1n[nH]c2cc(-c3ccsc3)ccc12)C1CC1 [SB-732932] | 5
Fc1ccc(-c2nn3cccc(F)c3c2-c2ccncc2)cc1 [GW475620] | 0
CNC(=O)c1ccc(C)c(-n2c(C)cc(OCc3ccc(F)cc3F)c(Br)c2=O)c1 | 6
CCCCc1nn2ncccc2c1-c1ccnc(NC2CC2)n1 [GW684374] | 6
CC(=O)c1c(C)c2cnc(Nc3ccc(N4CCNCC4)cn3)nc2n(C2CCCC2)c1=O | 14
COC(=O)C(NC(=O)NC1CCN(c2ccnc(Nc3ccc(F)cc3)n2)C1)c1ccccc1 (centres unmarked) [GSK1379712] | 6
O=c1cc(N2CCOCC2)nc2n(Cc3ccccc3F)ccn12 [GSK2297428] | 0
COc1ccc(CSc2nnc(-c3ccc4nccn4c3)o2)cc1C(F)(F)F | 12
COc1cccc(NC(=O)Nc2ccc(C)c(-c3ccc(C(=O)Nc4ccncc4)cc3)c2)c1 [GSK1398474] | 20
O=C1NC(=O)C(c2ccc(Cl)cc2)=C1Nc1ccc(O)cc1 [SB-340867] | 28
COC(=O)c1cccc(NC(=O)NC2CCN(c3ccnc(Nc4ccc(OC)cc4)n3)C2)c1 (centres unmarked) [GSK1379746] | 12
Cc1c(Cn2c3ccccc3n3c(=O)cc(N4CCOCC4)nc23)cccc1C(F)(F)F [GSK2306394] | 18
Nc1cccc(-c2ccc3c(N)n[nH]c3c2)n1 [GSK2192730] | 25
